Common to all, as to conditions: Compound concentration 20.0 uM, Protein concentration 2.0 uM, Result type QC Liability
Test [1] concerns the target Tyrosine-protein kinase ABL1 (Homo sapiens) (UniProt P00519).
The target in test [2] is Cyclin-dependent kinase 2 (Homo sapiens) (UniProt P24941).
Test [3] has as its target Casein kinase I isoform delta (Homo sapiens) (UniProt P48730).
Test [4] addresses Glycogen synthase kinase-3 beta (Homo sapiens) (UniProt P49841).
The target of test [5] is Mitogen-activated protein kinase 1 (Homo sapiens) (UniProt P28482).
The target of test [6] is T1, Aurora kinase A (Homo sapiens) (UniProt O14965).
T1 sequence (whole entry): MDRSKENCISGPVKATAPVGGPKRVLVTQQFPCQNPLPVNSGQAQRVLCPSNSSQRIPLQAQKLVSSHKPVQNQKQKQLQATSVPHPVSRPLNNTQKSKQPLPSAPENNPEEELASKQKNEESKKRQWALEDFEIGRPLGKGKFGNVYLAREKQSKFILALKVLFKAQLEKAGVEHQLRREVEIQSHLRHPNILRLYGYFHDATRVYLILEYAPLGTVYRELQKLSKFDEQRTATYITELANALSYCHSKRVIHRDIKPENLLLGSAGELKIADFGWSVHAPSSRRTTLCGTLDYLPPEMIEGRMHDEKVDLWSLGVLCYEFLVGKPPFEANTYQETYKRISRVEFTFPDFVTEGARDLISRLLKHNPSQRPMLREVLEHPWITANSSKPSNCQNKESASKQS

Mitogen-activated protein kinase 1 (Homo sapiens), sequence (P28482 whole entry): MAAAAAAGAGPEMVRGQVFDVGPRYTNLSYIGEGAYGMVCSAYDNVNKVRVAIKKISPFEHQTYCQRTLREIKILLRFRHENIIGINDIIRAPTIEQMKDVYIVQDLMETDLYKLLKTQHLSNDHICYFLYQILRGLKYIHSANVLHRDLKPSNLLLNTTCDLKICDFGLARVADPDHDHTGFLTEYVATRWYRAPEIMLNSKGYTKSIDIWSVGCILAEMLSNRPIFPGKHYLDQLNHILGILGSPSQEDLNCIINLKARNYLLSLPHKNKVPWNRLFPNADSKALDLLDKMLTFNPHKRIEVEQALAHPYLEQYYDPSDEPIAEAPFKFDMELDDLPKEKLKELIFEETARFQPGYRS
Casein kinase I isoform delta (Homo sapiens), sequence (P48730 whole entry, looked up, canonical isoform): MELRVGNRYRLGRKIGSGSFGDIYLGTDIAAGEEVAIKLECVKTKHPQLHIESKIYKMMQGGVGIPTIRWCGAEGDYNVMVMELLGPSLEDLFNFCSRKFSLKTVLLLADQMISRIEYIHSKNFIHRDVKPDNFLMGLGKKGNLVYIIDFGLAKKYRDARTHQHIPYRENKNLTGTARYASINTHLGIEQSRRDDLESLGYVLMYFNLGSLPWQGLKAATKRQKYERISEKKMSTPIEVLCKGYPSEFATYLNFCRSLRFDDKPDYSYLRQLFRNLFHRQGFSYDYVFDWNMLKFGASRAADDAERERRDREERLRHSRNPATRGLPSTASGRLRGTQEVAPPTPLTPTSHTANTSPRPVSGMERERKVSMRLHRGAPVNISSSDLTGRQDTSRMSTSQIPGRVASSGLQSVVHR
Glycogen synthase kinase-3 beta (Homo sapiens), sequence (P49841 whole entry, looked up): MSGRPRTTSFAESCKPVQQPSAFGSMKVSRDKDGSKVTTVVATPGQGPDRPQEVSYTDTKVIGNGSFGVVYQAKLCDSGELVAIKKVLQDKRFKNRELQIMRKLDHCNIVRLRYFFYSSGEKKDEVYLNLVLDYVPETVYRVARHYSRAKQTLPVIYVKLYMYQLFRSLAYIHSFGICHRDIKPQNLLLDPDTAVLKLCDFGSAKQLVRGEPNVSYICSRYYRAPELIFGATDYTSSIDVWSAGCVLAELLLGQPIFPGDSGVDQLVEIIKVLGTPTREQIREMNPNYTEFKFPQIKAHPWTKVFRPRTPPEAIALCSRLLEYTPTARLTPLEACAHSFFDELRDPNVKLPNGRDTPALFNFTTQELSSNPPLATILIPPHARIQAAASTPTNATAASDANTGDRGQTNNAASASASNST
Tyrosine-protein kinase ABL1 (Homo sapiens), sequence (P00519 whole entry): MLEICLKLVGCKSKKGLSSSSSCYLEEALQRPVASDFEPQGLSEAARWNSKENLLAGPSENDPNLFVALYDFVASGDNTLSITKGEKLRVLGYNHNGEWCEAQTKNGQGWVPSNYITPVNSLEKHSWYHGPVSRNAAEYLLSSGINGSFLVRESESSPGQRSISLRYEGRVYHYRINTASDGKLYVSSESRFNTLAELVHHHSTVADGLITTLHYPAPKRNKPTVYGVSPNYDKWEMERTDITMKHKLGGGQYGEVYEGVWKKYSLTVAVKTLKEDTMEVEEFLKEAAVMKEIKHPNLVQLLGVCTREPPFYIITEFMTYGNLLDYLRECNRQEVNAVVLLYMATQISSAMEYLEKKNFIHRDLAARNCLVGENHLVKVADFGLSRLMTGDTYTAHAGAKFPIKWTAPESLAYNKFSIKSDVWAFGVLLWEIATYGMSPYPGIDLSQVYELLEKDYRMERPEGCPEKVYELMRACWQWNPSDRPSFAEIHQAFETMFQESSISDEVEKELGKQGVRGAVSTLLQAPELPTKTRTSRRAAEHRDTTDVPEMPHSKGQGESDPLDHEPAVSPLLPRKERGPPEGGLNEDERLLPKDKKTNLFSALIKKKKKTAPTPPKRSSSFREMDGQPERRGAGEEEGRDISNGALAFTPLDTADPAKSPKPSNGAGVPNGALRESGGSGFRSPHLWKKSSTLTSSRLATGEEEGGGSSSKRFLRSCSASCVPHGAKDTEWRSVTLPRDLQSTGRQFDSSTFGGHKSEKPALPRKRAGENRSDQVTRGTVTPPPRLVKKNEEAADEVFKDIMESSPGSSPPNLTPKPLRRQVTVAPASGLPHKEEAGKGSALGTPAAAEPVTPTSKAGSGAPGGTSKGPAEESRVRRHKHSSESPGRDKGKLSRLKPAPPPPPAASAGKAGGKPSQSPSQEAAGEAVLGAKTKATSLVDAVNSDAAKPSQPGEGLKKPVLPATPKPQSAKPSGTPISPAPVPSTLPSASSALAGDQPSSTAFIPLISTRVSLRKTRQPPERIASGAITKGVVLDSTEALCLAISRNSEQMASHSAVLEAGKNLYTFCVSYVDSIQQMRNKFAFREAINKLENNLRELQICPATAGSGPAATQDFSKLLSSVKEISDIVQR

As to `CC(=O)c1ccc2c(c1)/C(=C(/NC1CCN(C)CC1)c1ccc3c(c1)OCO3)C(=O)N2`, the ΔTm in test [1] came to 0.16 °C; in test [2], 4.87 °C; in test [3], 2.46 °C; in test [4] it was 15.5 °C; in test [5], 0.57 °C; in test [6], 0.78 °C.

For `CC(C)C[C@H](NC(=O)[C@@H](O)[C@H](N)Cc1ccccc1)C(=O)O`, the ΔTm was -0.05 °C in test [1]; 1.32 °C in test [2]; 0.13 °C in test [3]; 0.33 °C in test [4]; 0.15 °C in test [5]; -0.07 °C in test [6].

With `CC1(C)CCN(C(=O)C2CN(c3c4c(nc5ccnn35)CCNCC4)C2)C1`, the ΔTm was -0.37 °C in test [1]; 0.71 °C in test [2]; 0.26 °C in test [3]; -0.71 °C in test [4]; 0.08 °C in test [5]; -0.02 °C in test [6].

Turning to `O=C(CCCN1CCC(O)(c2ccc(Cl)cc2)CC1)c1ccc(F)cc1`, the thermal shift (ΔTm) was 0.25 °C in test [1]; 0.82 °C in test [2]; 0.25 °C in test [3]; -0.66 °C in test [4]; 0.38 °C in test [5]; -0.3 °C in test [6].

For the compound `Cc1cc(OC2CCS(=O)(=O)CC2)cc(C)c1-c1cccc(COc2ccc(C(=O)O)c(F)c2)c1`, the ΔTm in test [1] was 0.14 °C; in test [2], -1.08 °C; in test [3] it was 0.23 °C; in test [4] it was -0.54 °C; in test [5] it was 0.7 °C; in test [6], -1.19 °C.

Take `COc1ccc(S(=O)(=O)N2CCOCC2)cc1Nc1ccc2c(n1)N(C1CCOCC1)[C@H](C)C(=O)N2C`: the ΔTm is -0.18 °C in test [1]; 0.41 °C in test [2]; -0.08 °C in test [3]; -0.48 °C in test [4]; -0.88 °C in test [5]; 0.03 °C in test [6].

For `O=C1COc2cc(C(=O)N(Cc3ccc(C(=O)Nc4ccncn4)cc3)C3CC3)ccc2N1`, the ΔTm in test [1] is 0.5 °C; in test [2], 0.47 °C; in test [3], -0.01 °C; in test [4] it was -0.19 °C; in test [5], 0.31 °C; in test [6] it was 0.08 °C.

Regarding `CS(=O)(=O)c1cc(C2(NC(=O)c3cncc4c3cnn4-c3ccc(F)cc3)CC2)ccn1`, the ΔTm in test [1] was 0.11 °C; in test [2], 0.77 °C; in test [3], 0.73 °C; in test [4] it was -0.04 °C; in test [5] it was -0.47 °C; in test [6], 0.05 °C.

Consider `O=C(O)CCCN1CCC[C@H]1COc1ccc(Oc2ccc(Cl)cc2)cc1`, for which the ΔTm is 0.14 °C in test [1]; 0.25 °C in test [2]; -0.11 °C in test [3]; -0.15 °C in test [4]; -0.08 °C in test [5]; -0.43 °C in test [6].

For `Fc1ccc(Cl)cc1-c1nc(Nc2ccncc2)c2nccnc2n1`, the ΔTm is 0.4 °C in test [1]; 1.19 °C in test [2]; 2.24 °C in test [3]; 0.58 °C in test [4]; 0.56 °C in test [5]; -0.16 °C in test [6].

Consider `CN(C)C/C=C/C(=O)Nc1cccc(S(=O)(=O)N2CCC(NC(=O)c3n[nH]cc3NC(=O)c3c(Cl)cc(Cl)cc3Cl)CC2)c1`, for which the ΔTm is 3.66 °C in test [1]; 11.4 °C in test [2]; 2.28 °C in test [3]; 10.9 °C in test [4]; 1.34 °C in test [5]; 2.6 °C in test [6].

For `CN(C)C/C=C/C(=O)Nc1ccc(C(=O)Nc2cccc(Nc3ncc(Cl)c(-c4c[nH]c5ccccc45)n3)c2)cc1`, the ΔTm in test [1] is 6.42 °C; in test [2], 7.89 °C; in test [3], -0.47 °C; in test [4] it was 12.9 °C; in test [5] it was -1.25 °C; in test [6], 10.2 °C.

With `C=CC1C[C@]1(NC(=O)[C@@H]1C[C@@H](Oc2cc(-c3csc(NC(=O)C(C)C)n3)nc3c(Br)c(OC)ccc23)CN1C(=O)[C@@H](NC(=O)OC1CCCC1)C(C)(C)C)C(=O)O` (some centres not stated), the ΔTm was 0.33 °C in test [1]; 0.56 °C in test [2]; 0 °C in test [3]; -2.17 °C in test [4]; -1.13 °C in test [5]; 0.81 °C in test [6].

Take `Cn1ncc(NC(=O)c2nc(-c3c(F)cccc3F)sc2N)c1N1CC[C@@H](N)[C@H](F)CC1`: the ΔTm was found to be 0.6 °C in test [1]; 1.59 °C in test [2]; 0.57 °C in test [3]; 12.4 °C in test [4]; 0.32 °C in test [5]; 0.87 °C in test [6].

On to `CN1CCN(c2ccc(-n3cc(-c4ccncc4OCC4CCNCC4)cn3)cc2)CC1`, for which the ΔTm is 1.5 °C in test [1]; 1.21 °C in test [2]; 1.48 °C in test [3]; -0.06 °C in test [4]; 0.53 °C in test [5]; -0.52 °C in test [6].

Take `CS(=O)(=O)NC(=O)CCC/C=C\C[C@H]1C(=O)C[C@@H](O)[C@@H]1/C=C/[C@@H](O)COc1ccccc1`: the ΔTm in test [1] was -0.33 °C; in test [2], 0.46 °C; in test [3], -0.2 °C; in test [4], 0.54 °C; in test [5], 0.01 °C; in test [6], -0.19 °C.

As for `COc1cnccc1Nc1nc(-c2nn(Cc3c(F)cc(OCCO)cc3F)c3ccccc23)ncc1OC`, the ΔTm in test [1] is -0.43 °C; in test [2], -0.62 °C; in test [3], -2.9 °C; in test [4], -5.93 °C; in test [5] it was -0.07 °C; in test [6], -1.95 °C.

The ΔTm is the change in melting temperature against a reference sample.
